Values without a mark were called inactive. Records with an inconclusive call do not appear. Entries that show only a call come without a potency. Active and inactive are the calls of the source. The call rests on the fitted dose curve; in most records, active means well fitted curve in the direction sought with a large enough effect; inconclusive means small, poorly fitted or top-dose-only effect, or another doubt; inactive means no such curve, though single readings can be large; an effect the other way counts as inactive or inconclusive.
How the values were obtained:
[1] = molecular target: Glutathione peroxidase 1 (Homo sapiens) (UniProt P07203); experiment: Primary qHTS Assay for Inhibitors of Recombinant Selenoprotein Glutathione Peroxidase 1 (GPX1) (AID 1845191); further: nearly all actives have a fitted effect of over 65% in size
In short: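 10 nM GPX1 + cpd, 30 min RT; start w/ 1 mM GSH, 0.5 mM cumene hydroperoxide, 0.5 mM NADPH, 100 nM GR, 0.01% BSA; buffer 50 mM Tris-HCl pH 7.5, 2 mM EDTA, 150 mM NaCl; Fl 340/450, 0 & 15 min.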

[2] = molecular target: Phospholipid hydroperoxide glutathione peroxidase GPX4 (Homo sapiens) (UniProt P36969); experiment: Primary qHTS Assay for Inhibitors of Recombinant Selenoprotein Glutathione Peroxidase 4 (GPX4) (AID 1845192); further: nearly all actives have a fitted effect of over 65% in size; on activity change, negative = inhibition: series mostly up to about 50 µM
In short: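 NADPH consumption, followed by fluorescence at 340/450 nm between 0 and 15 min, reports GPX4 activity via coupled glutathione reductase (100 nM). Enzyme 200 nM was pre-exposed to compound 30 min; 0.5 mM cumene hydroperoxide and 1 mM GSH served as substrates.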

[3] = molecular target: Luciferin 4-monooxygenase (Photinus pyralis) (UniProt P08659); experiment: Primary firefly luciferase (FLuc) qHTS assay for identification of artifact compounds. (AID 1845220); further: nearly all actives have a fitted effect of over 60% in size; on activity change, negative = inhibition: series mostly up to about 54 µM
In short: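 Compounds sat 15 min at room temperature with 10 uM luciferin and 10 uM ATP (pH 7.6 Tris acetate). Firefly luciferase (10 nM final) was then added, and luminescence was read 5 min later. Data normalized to no-enzyme and DMSO controls were Hill-fitted.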

[4] = Primary fluorescence-based thiol-reactive (MSTI) qHTS assay for identification of artifact compounds. (AID 1845221); further: nearly all actives have a fitted effect of over 65% in size; further: potency means the concentration at half of the fitted maximal effect;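 on activity change, negative = thiol reactive: series mostly up to about 54 µM; thiol-reactive compounds lower the probe fluorescence signal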
In short: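 Curve-fitted percent inhibition (4-parameter Hill) derived from fluorescence, Ex 525/Em 598 nm, scaled with Acetyl-MSTI and MSTI; 1 h incubation at room temperature.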

[5] = system: Nanoluciferase (engineered Oplophorus gracilirostris luciferase); experiment: Primary Nanoluciferase (NLuc) qHTS assay for identification of artifact compounds. (AID 1845222); further: series mostly up to about 54 µM
In short: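 Luminescence from secreted NLuc (filtered, 1:55-diluted S16 cell medium) read 5 min after Nano-Glo substrate; compounds preincubated 15 min, RT. Hill fits of inhibition normalized to DMSO and no-enzyme.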

[6] = Primary redox qHTS assay for identification of artifact compounds. (AID 1845223)
In short: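 Amplex Red (25 uM) and HRP (250 mU/mL) in HBSS, with compounds for 15 min, then 250 uM DTT for 30 min, room temperature, dark. Fluorescence 525/598 nm read; normalized to DMSO and 10 uM DA3003; Hill fit.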

Sequence of Phospholipid hydroperoxide glutathione peroxidase GPX4 (Homo sapiens) (P36969 whole entry, looked up): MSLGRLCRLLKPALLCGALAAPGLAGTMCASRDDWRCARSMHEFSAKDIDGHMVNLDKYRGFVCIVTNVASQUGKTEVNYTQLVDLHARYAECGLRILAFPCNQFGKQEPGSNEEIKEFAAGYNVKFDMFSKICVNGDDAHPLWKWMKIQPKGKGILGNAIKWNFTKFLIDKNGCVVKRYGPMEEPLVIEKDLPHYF
Sequence of Glutathione peroxidase 1 (Homo sapiens) (P07203 whole entry, looked up): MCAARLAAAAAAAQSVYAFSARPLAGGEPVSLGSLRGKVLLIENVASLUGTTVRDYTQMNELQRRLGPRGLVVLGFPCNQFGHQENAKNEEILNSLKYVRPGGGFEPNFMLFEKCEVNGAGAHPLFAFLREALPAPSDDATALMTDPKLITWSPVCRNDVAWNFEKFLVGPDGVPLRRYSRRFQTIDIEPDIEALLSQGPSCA

SMILES | Potency [1] | Potency [2] | Potency [3] | Potency [4] | Potency [5] | Potency [6] | outcome [3] | activity change, negative = thiol reactive [4] | activity, negative = inhibition [5] | redox activity (% of DA3003) [6] | activity change, negative = inhibition [3]
C=C1C(OC(C)=O)C(=O)C2C(C)(C)C(O)CCC2(C)C1CC(OC(C)=O)/C(C)=C/COC(C)=O (centres undefined) | inactive | inactive | inactive | inactive | inactive | inactive |  |  |  |  | 
COC(=O)C1=CO[C@@H](O[C@@H]2O[C@H](CO)[C@@H](O)[C@H](O)[C@H]2O)[C@H]2[C@@H]1[C@H](O)[C@H](O)[C@]2(C)O | inactive | inactive | inactive | 13 µM (active) | inactive | inactive |  |  |  |  | 
CC(=O)OC1CC2C(C)(C)C(=O)C=CC2(C)C2CC(=O)C3=C(CCC3C3=CC(O)OC3=O)C12C (centres undefined) | inactive | inactive | inactive | inactive | inactive | inactive |  |  |  |  | 
COc1cc([C@H]2OC[C@](O)(Cc3ccc(O[C@@H]4O[C@H](CO)[C@@H](O)[C@H](O)[C@H]4O)c(OC)c3)[C@@H]2CO)ccc1O | inactive | inactive | inactive | inactive | inactive | inactive |  |  |  |  | 
CC(=O)OC1C(O)C(C)(O)C(/C=C/C(=O)O)C2(C)CCCC(C)(C)C12 (centres undefined) | inactive | inactive | inactive | inactive | inactive | inactive |  |  |  |  | 
O=C(OC[C@H]1O[C@H](O[C@]2(CO)O[C@H](CO)[C@@H](O)[C@@H]2O)[C@H](O)[C@@H](O)[C@@H]1O)c1ccc(O)cc1 | inactive | inactive | inactive | inactive | inactive | inactive |  |  |  |  | 
CC(=O)O[C@@H]1CC2C(C)(C)C(=O)C=C[C@]2(C)C2CC[C@]3(C)C(=CC(=O)[C@@H]3c3ccoc3)[C@@]21C (some centres undefined) | inactive | inactive | inactive | inactive | inactive | inactive |  |  |  |  | 
CC1(C)[C@@H]2CC=C(CO[C@@H]3O[C@H](CO[C@@H]4OC[C@H](O)[C@H](O)[C@H]4O)[C@@H](O)[C@H](O)[C@H]3O)[C@H]1C2 | inactive | inactive | inactive | inactive | inactive | inactive |  |  |  |  | 
C=C(C)C1CCC2(C(=O)OC3OC(COC4OC(CO)C(O)C(O)C4O)C(OC4OC(C)C(O)C(O)C4O)C(O)C3O)CCC3(C(=O)O)C(CCC4C5(C)CCC(=O)C(C)(C)C5CCC43C)C12 (centres undefined) | inactive | inactive |  |  |  |  | inactive [at 11.6 µM] | 183% [at 11.5 µM] | 3.95% [at 11.6 µM] | 7.53% [at 11.5 µM] | 
CC[C@H]1OC(=O)[C@H](C)[C@@H](O[C@H]2C[C@@](C)(OC)[C@@H](O)[C@H](C)O2)C(C)[C@@H](O[C@@H]2O[C@H](C)C[C@H](N(C)C)[C@H]2O)[C@](C)(O)C[C@@H](C)CN(C)[C@H](C)[C@@H](O)[C@]1(C)O (some centres undefined) | inactive | inactive | inactive | inactive | inactive | inactive |  |  |  |  | 
C=C1CC/C=C(/CO)C(=O)C[C@@H]2[C@@H]1C[C@@]2(C)COC(C)=O | inactive | inactive | inactive | 11.9 µM (active) | inactive | inactive |  |  |  |  | 
CCC(C)C(N)C(=O)NCCN1CCOCC1 (centres undefined) | inactive | inactive | inactive | inactive | inactive | inactive |  |  |  |  | 
OC[C@H]1O[C@@H](OCc2ccccc2)[C@H](O)[C@@H](O)[C@@H]1O | inactive | inactive | inactive | 5.32 µM (active) | inactive | inactive |  |  |  |  | 
Nc1ccc(-n2nc(C(F)(F)F)cc2C(F)(F)F)cc1 | inactive | inactive | inactive | inactive | inactive | inactive |  |  |  |  | 
Cn1cc(-c2c[nH]c3ncnc(N4CCOCC4)c23)cn1 | inactive | inactive | inactive | inactive | inactive | inactive |  |  |  |  | 
C[C@@H]1O[C@@H](O[C@H]2[C@H](OC(=O)[C@]34CCC(C)(C)C[C@H]3C3=CCC5[C@@]6(C)CC[C@H](O[C@@H]7O[C@H](CO[C@@H]8OC[C@H](O)[C@H](O)[C@H]8O[C@@H]8OC[C@@H](O)[C@H](O)[C@H]8O)[C@@H](O)[C@H](O)[C@H]7O)C(C)(C)C6CC[C@@]5(C)[C@]3(C)C[C@H]4O)O[C@H](CO)[C@@H](O)[C@@H]2O)[C@H](O[C@@H]2O[C@H](CO)[C@@H](O)[C@H](O)[C@H]2O)[C@H](O)[C@H]1O[C@@H]1OC[C@@H](O)[C@H](O[C@@H]2OC[C@@H](O)[C@H](O)[C@H]2O)[C@H]1O (some centres undefined) | inactive | inactive |  |  |  |  |  | 385% [at 6.41 µM] | 3.87% [at 6.45 µM] | 13.7% [at 6.41 µM] | 2.11% [at 6.45 µM]
C=C1CCC2C(C)(C(=O)O)CCCC2(C)C1CC/C(C)=C\CO (centres undefined) | inactive | inactive | inactive | inactive | inactive | inactive |  |  |  |  | 
C=C(COC(=O)C(C)C)C1Oc2cc(C(C)=O)ccc2C1OC(=O)C(C)C (centres undefined) | inactive | inactive | inactive | inactive | inactive | inactive |  |  |  |  | 
CC1=C2CC3C(CCC3(C)O)C(C)(O)CC2OC1=O (centres undefined) | inactive | inactive | inactive | 23.8 µM (active) | inactive | inactive |  |  |  |  | 
